Like-named read-outs stand apart in the source and are kept apart here. Whole data set: some 7,300 compounds, median “AC50” near 90,000 nM, cut for the lowest 2% near 20,000 nM. The list shows a part of the results.
Test system: thyroid hormone receptor (endogenous TRα and TRβ)
Design: species or system GH3-TRE-Luc (rat pituitary); GH3-TRE-Luc luciferase reporter transactivation, agonist mode, qHTS; RXR ligands can also activate indirectly

Row | Structure (SMILES) | AC50 (read-out: TR_LUC_GH3_Agonist_AC50, agonist mode, primary qHTS, 24 h) [µM] | AC50 (read-out: TR_LUC_GH3_Agonist_AC50, agonist mode, primary qHTS, 24 h, TR_LUC_GH3_Agonist_AC50 (uM)) [µM]
1 | O=C(O)Cc1cc(I)c(Oc2ccc(O)c(I)c2)c(I)c1 [Tiratricol] | 0.000154 | 
2 | Cc1ccc(O)cc1 [Cresol] |  | 25
